From PubChem BioAssay (NCI)
This is part of a sample that, as a whole, favours compounds with a hit. Of some 79,000 tested, about 15% had one in any assay. Calls of active or inactive are those of the source. Rule as the data show it: active = growth inhibition above about 70%; inactive = the rest.

Legend:
[1] = NCI Yeast Anticancer Drug Screen. Data for the rad52 strain (AID 147);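 also: 0% = growth of vehicle-treated control cultures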; conditions: S. cerevisiae rad52 mutant growth inhibition, stronger effect = higher value
Outline: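 Read-out: growth inhibition versus vehicle-treated controls. Cells were a DNA repair-deficient yeast strain treated with compounds.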

[2] = NCI Yeast Anticancer Drug Screen. Data for the wt1 strain (AID 149);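 also: 0% = growth of vehicle-treated wt1 cultures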; conditions: S. cerevisiae wt1 strain (SPY 50644) growth inhibition, stronger effect = higher value
Outline: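 wt1 strain grown with compound or vehicle; inhibition taken from the growth difference.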

[3] = NCI Yeast Anticancer Drug Screen. Data for the rad50EPP+ strain (AID 151);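 also: 0% = growth of vehicle-treated control cultures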; conditions: S. cerevisiae rad50 mutant strain, stronger effect = higher value
Outline: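 Growth inhibition read against vehicle controls in rad50EPP+ yeast, a strain altered in DNA damage repair, after compound exposure.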

[4] = NCI Yeast Anticancer Drug Screen. Data for the mgt1 strain (AID 153); conditions: S. cerevisiae mgt1 mutant growth inhibition, stronger effect = higher value
Outline: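 mgt1 yeast grown with test compound; read-out is growth inhibition versus vehicle-treated cultures.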

[5] = NCI Yeast Anticancer Drug Screen. Data for the rad50 strain (AID 155);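 also: 0% = growth of vehicle-only cultures of the same strain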; conditions: S. cerevisiae rad50 strain growth inhibition, stronger effect = higher value
Outline: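 DNA repair mutant yeast, compound exposure, growth read-out; inhibition is taken relative to vehicle.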

[6] = NCI Yeast Anticancer Drug Screen. Data for the mec2-1 strain (AID 157); conditions: S. cerevisiae mec2-1 strain, stronger effect = higher value
Outline: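 Yeast mec2-1 mutant treated with compound. Readout: growth inhibition vs vehicle controls.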

[7] = NCI Yeast Anticancer Drug Screen. Data for the rad14 strain (AID 159);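 also: 0% = growth of vehicle-treated control cultures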; conditions: S. cerevisiae rad14 strain growth inhibition, stronger effect = higher value
Outline: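 DNA repair-defective yeast, compound-exposed; % growth inhibition derived by comparison with vehicle-treated controls.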

[8] = NCI Yeast Anticancer Drug Screen. Data for the sgs1 mgt1 strain (AID 161);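 also: 0% = growth of cultures given vehicle only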; conditions: S. cerevisiae sgs1 mgt1 strain, stronger effect = higher value
Outline: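 Read-out: growth inhibition vs vehicle controls. Cells: mutant yeast strain deficient in DNA damage repair.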

[9] = NCI Yeast Anticancer Drug Screen. Data for the CLN2oe strain (AID 163);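 also: 0% = growth of vehicle-only control cultures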; conditions: S. cerevisiae CLN2oe strain, stronger effect = higher value
Outline: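 Read-out: yeast growth inhibition, expressed relative to vehicle-only controls. The strain bears an engineered cell-cycle alteration.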

[10] = NCI Yeast Anticancer Drug Screen. Data for the cln2 rad14 strain (AID 165);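 also: 0% = growth equal to vehicle treated cultures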; conditions: S. cerevisiae cln2 rad14 strain, stronger effect = higher value
Outline: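 cln2 rad14 yeast strain; compound exposure; growth inhibition read vs vehicle controls.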

[11] = NCI Yeast Anticancer Drug Screen. Data for the bub3 strain (AID 167); conditions: S. cerevisiae bub3 mutant strain, stronger effect = higher value
Outline: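 In this screen, a yeast mutant lacking normal mitotic checkpoint function is challenged with compound. Relative growth versus vehicle gives the inhibition value.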

[12] = NCI Yeast Anticancer Drug Screen. Data for the wt2 strain (AID 169);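 also: 0% = growth of vehicle-treated yeast cultures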; conditions: S. cerevisiae wt2 strain growth inhibition, stronger effect = higher value
Outline: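 Read-out: growth inhibition versus vehicle-treated control cultures after compound exposure of the yeast strain.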

[13] = NCI Yeast Anticancer Drug Screen. Data for the mlh1 strain (AID 171);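 also: 0% = growth of vehicle-treated control cultures of the same strain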; conditions: S. cerevisiae mlh1 strain growth inhibition, stronger effect = higher value
Outline: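 Read-out: growth inhibition versus vehicle controls. Strain: engineered yeast with a defined DNA repair or cell cycle defect, compound-treated.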

[14] = NCI Yeast Anticancer Drug Screen. Data for the sgs1 strain (AID 173);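 also: 0% = growth of vehicle-only control cultures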; conditions: S. cerevisiae sgs1 mutant, stronger effect = higher value
Outline: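 Read-out: yeast growth inhibition relative to vehicle controls, following compound exposure of a strain with a defined DNA repair/cell cycle alteration.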

[15] = NCI Yeast Anticancer Drug Screen. Data for the mlh1 rad18 strain (AID 175); conditions: S. cerevisiae mlh1 rad18 strain growth inhibition, stronger effect = higher value
Outline: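 Yeast w/ defined DNA-repair lesions; compound exposure; growth vs vehicle controls → % inhibition.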

[16] = NCI Yeast Anticancer Drug Screen. Data for the rad18 strain (AID 177); conditions: S. cerevisiae rad18 mutant growth inhibition, stronger effect = higher value
Outline: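 Readout: growth inhibition vs vehicle controls. Cells: genetically altered yeast strain, DNA repair defect.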

[17] = at 5.0 µM (retest, dose inferred, filed as 0.5)
[18] = at 50.0 µM (retest, dose inferred, filed as 5.0)

Measured: growth inhibition

Cc1cccc(NC(=O)CBr)c1
active: [1]; at 11.0 µM 97% | [1]; at 33.0 µM 98% | [1]; at 100.0 µM 99% | [2]; at 11.0 µM 98% | [2]; at 33.0 µM 99% | [2]; at 100.0 µM 98% | [3]; at 33.0 µM 96% | [3]; at 100.0 µM 99% | [4]; at 11.0 µM 99% | [4]; at 33.0 µM 99% | [4]; at 100.0 µM 99% | [5]; at 3.7 µM 73% | [5]; at 11.0 µM 97% | [5]; at 33.0 µM 99% | [5]; [18] 99% | [5]; at 50.0 µM 99.2% | [5]; at 100.0 µM 99% | [6]; at 11.0 µM 98% | [6]; at 33.0 µM 99% | [6]; [18] 99% | [6]; at 50.0 µM 99.7% | [6]; at 100.0 µM 99% | [7]; at 11.0 µM 99% | [7]; at 33.0 µM 99% | [7]; at 100.0 µM 99% | [8]; [18] 99% | [8]; at 50.0 µM 99.2% | [9]; at 11.0 µM 96% | [9]; at 33.0 µM 98% | [9]; at 100.0 µM 98% | [10]; [18] 99% | [10]; at 50.0 µM 99.1% | [11]; at 11.0 µM 97% | [11]; at 33.0 µM 98% | [11]; [18] 98% | [11]; at 50.0 µM 99.6% | [11]; at 100.0 µM 99% | [12]; at 11.0 µM 98% | [12]; at 33.0 µM 99% | [12]; at 100.0 µM 99% | [13]; at 11.0 µM 99% | [13]; at 33.0 µM 99% | [13]; at 100.0 µM 99% | [14]; at 11.0 µM 99% | [14]; at 33.0 µM 99% | [14]; at 100.0 µM 99% | [15]; [18] 99% | [15]; at 50.0 µM 99.3% | [16]; at 11.0 µM 97% | [16]; at 33.0 µM 99% | [16]; at 100.0 µM 99%
inactive: [1]; at 1.2 µM 3% | [1]; at 3.7 µM 41% | [2]; at 1.2 µM 1% | [2]; at 3.7 µM 24% | [3]; at 1.2 µM -10% | [3]; at 3.7 µM -3% | [3]; at 11.0 µM 26% | [4]; at 1.2 µM -2% | [4]; at 3.7 µM 22% | [5]; at 1.2 µM 6% | [5]; [17] 21% | [6]; at 1.2 µM 7% | [6]; at 3.7 µM 44% | [6]; [17] 1% | [7]; at 1.2 µM -27% | [7]; at 3.7 µM 57% | [8]; [17] 49% | [9]; at 1.2 µM 2% | [9]; at 3.7 µM 22% | [10]; [17] 34% | [11]; at 1.2 µM 13% | [11]; at 3.7 µM 58% | [11]; [17] 63% | [12]; at 1.2 µM 1% | [12]; at 3.7 µM 33% | [13]; at 1.2 µM -2% | [13]; at 3.7 µM 46% | [14]; at 1.2 µM 9% | [14]; at 3.7 µM 55% | [15]; [17] 45% | [16]; at 1.2 µM 5% | [16]; at 3.7 µM 39%

COc1cc2ccccc2c2cc([N+](=O)[O-])oc12
active: [1]; at 1.2 µM 82% | [1]; at 3.7 µM 88% | [1]; at 11.0 µM 91% | [1]; at 33.0 µM 91% | [1]; at 100.0 µM 91% | [3]; at 1.2 µM 82% | [3]; at 3.7 µM 86% | [3]; at 11.0 µM 91% | [3]; at 33.0 µM 90% | [3]; at 100.0 µM 88% | [5]; at 1.2 µM 79% | [5]; at 3.7 µM 88% | [5]; [17] 75% | [5]; at 11.0 µM 92% | [5]; at 33.0 µM 91% | [5]; [18] 76% | [5]; at 50.0 µM 78.2% | [5]; at 100.0 µM 88% | [6]; at 100.0 µM 78% | [7]; at 1.2 µM 91% | [7]; at 3.7 µM 93% | [7]; at 11.0 µM 95% | [7]; at 33.0 µM 94% | [7]; at 100.0 µM 93% | [8]; [17] 73% | [8]; [18] 76% | [10]; [17] 91% | [10]; [18] 84% | [10]; at 50.0 µM 84.3% | [14]; at 1.2 µM 79% | [14]; at 3.7 µM 84% | [14]; at 11.0 µM 89% | [14]; at 33.0 µM 89% | [14]; at 100.0 µM 89% | [15]; [17] 89% | [15]; [18] 88% | [15]; at 50.0 µM 88.3% | [16]; at 1.2 µM 96% | [16]; at 3.7 µM 96% | [16]; at 11.0 µM 95% | [16]; at 33.0 µM 94% | [16]; at 100.0 µM 88%
inactive: [2]; at 1.2 µM 4% | [2]; at 3.7 µM 6% | [2]; at 11.0 µM 15% | [2]; at 33.0 µM 29% | [2]; at 100.0 µM 36% | [4]; at 1.2 µM 2% | [4]; at 3.7 µM 11% | [4]; at 11.0 µM 26% | [4]; at 33.0 µM 43% | [4]; at 100.0 µM 59% | [6]; at 1.2 µM 23% | [6]; at 3.7 µM 39% | [6]; [17] 45% | [6]; at 11.0 µM 55% | [6]; at 33.0 µM 65% | [6]; [18] 62% | [6]; at 50.0 µM 53% | [8]; at 50.0 µM 60.9% | [9]; at 1.2 µM -8% | [9]; at 3.7 µM -6% | [9]; at 11.0 µM 4% | [9]; at 33.0 µM 19% | [9]; at 100.0 µM 24% | [11]; at 1.2 µM -21% | [11]; at 3.7 µM -21% | [11]; [17] 2% | [11]; at 11.0 µM -1% | [11]; at 33.0 µM 5% | [11]; [18] 14% | [11]; at 50.0 µM 3.55% | [11]; at 100.0 µM 7% | [12]; at 1.2 µM 5% | [12]; at 3.7 µM 11% | [12]; at 11.0 µM 23% | [12]; at 33.0 µM 36% | [12]; at 100.0 µM 51% | [13]; at 1.2 µM 7% | [13]; at 3.7 µM 10% | [13]; at 11.0 µM 21% | [13]; at 33.0 µM 41% | [13]; at 100.0 µM 60%

O=[N+]([O-])c1cc(S(=O)(=O)F)ccc1Cl
inactive: [1]; at 1.2 µM 20% | [1]; at 3.7 µM 24% | [1]; at 11.0 µM 49% | [2]; at 1.2 µM 27% | [2]; at 3.7 µM 28% | [2]; at 11.0 µM 9% | [3]; at 1.2 µM 13% | [3]; at 3.7 µM 20% | [3]; at 11.0 µM 47% | [4]; at 1.2 µM 11% | [4]; at 3.7 µM 20% | [4]; at 11.0 µM 18% | [5]; at 1.2 µM 18% | [5]; at 3.7 µM 20% | [5]; [17] 51% | [5]; at 11.0 µM 38% | [5]; [18] 57% | [6]; at 1.2 µM 27% | [6]; at 3.7 µM 25%
active: [1]; at 33.0 µM 94% | [1]; at 100.0 µM 98% | [2]; at 33.0 µM 93% | [2]; at 100.0 µM 99% | [3]; at 33.0 µM 82% | [3]; at 100.0 µM 99% | [4]; at 33.0 µM 93% | [4]; at 100.0 µM 99% | [5]; at 33.0 µM 94% | [5]; at 50.0 µM 92.5% | [5]; at 100.0 µM 100%
